Results filed as inconclusive are left out. Activity calls are given as the source filed them. Calls come from the whole dose curve; as a rule, active = well fitted curve in the direction sought with a large enough effect; inconclusive = small, poorly fitted or top-dose-only effect, or another doubt; inactive = no such curve, though single readings can be large; an effect the other way counts as inactive or inconclusive.
Columns and labels:
[1] = system: C33A; test: Primary qHTS to identify gynecologic anti-cancer compounds using libraries of approved drugs and bioactive compounds (AID 1345084); settings: Gynecologic cancer cell panel viability, ATPlite luminescence, 48 h; series mostly up to 57.5 µM; note: nearly all actives have a fitted effect of over 55% in size; note: potency is the fitted concentration of half-maximal effect
Procedure, shortened: (§1)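 In this quantitative HTS, cell killing is estimated from loss of ATP-dependent luciferase light. Cells see five compound concentrations over a 48 h exposure.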

[2] = system: CAOV3; test: as above; settings: Gynecologic cancer cell panel viability, ATPlite luminescence, 48 h; series mostly up to 57.5 µM
Procedure, shortened: as §1

[3] = system: CASKI; test: as above; settings: Gynecologic cancer cell panel viability, ATPlite luminescence, 48 h; series mostly up to 57.5 µM
Procedure, shortened: as §1

[4] = system: Es-2; test: as above; settings: Gynecologic cancer cell panel viability, ATPlite luminescence, 48 h; series mostly up to 57.5 µM
Procedure, shortened: as §1

[5] = system: HeLa; test: as above; settings: Gynecologic cancer cell panel viability, ATPlite luminescence, 48 h; series mostly up to 57.5 µM
Procedure, shortened: as §1

[6] = system: Hek293T; test: as above; settings: Gynecologic cancer cell panel viability, ATPlite luminescence, 48 h, control line for the selectivity index; series mostly up to 57.5 µM
Procedure, shortened: as §1

[7] = system: JEG-3; test: as above; settings: Gynecologic cancer cell panel viability, ATPlite luminescence, 48 h; series mostly up to 57.5 µM
Procedure, shortened: as §1

[8] = system: OV90; test: as above; settings: Gynecologic cancer cell panel viability, ATPlite luminescence, 48 h; series mostly up to 57.5 µM
Procedure, shortened: as §1

[9] = system: PA-1; test: as above; settings: Gynecologic cancer cell panel viability, ATPlite luminescence, 48 h; series mostly up to 57.5 µM
Procedure, shortened: as §1

[10] = system: Tov-21-G; test: as above; settings: Gynecologic cancer cell panel viability, ATPlite luminescence, 48 h; series mostly up to 57.5 µM
Procedure, shortened: as §1

[11] = system: Tov112D; test: as above; settings: Gynecologic cancer cell panel viability, ATPlite luminescence, 48 h; series mostly up to 57.5 µM
Procedure, shortened: as §1

[12] = system: SKOV3; test: as above; settings: Gynecologic cancer cell panel viability, ATPlite luminescence, 48 h; series mostly up to 57.5 µM
Procedure, shortened: as §1

[13] = qHTS assay to identify inhibitors of the type 1 interferon - major histocompatibility complex class I in skeletal muscle: Counter screen cell viability and HiBit confirmation (AID 1347412); settings: iHSKM muscle cells + IFN-b, HiBiT or CellTiter-Glo, 24 h, at 45.9 µM (top of the series); note: nearly all actives have a fitted effect of over 60% in size
Procedure, shortened: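 Duplicate plates, pinned identically: one read for HiBiT-tagged endogenous HLA-B luminescence, the other for ATP-content viability via CellTiter Glo. Cells were genome-engineered human myoblasts given 4 ng/ml IFN-b; compounds 12-pt, 1:3 from 46 uM final; 24 hr exposure.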
% is set by controls: 0 for no effect and ±100 for the full control effect.

C[C@@]1(O)[C@H](O)[C@@H](CO)O[C@H]1n1ccc(N)nc1=O
inactive: Potency [1] | Potency [2] | Potency [3] | Potency [4] | Potency [5] | Potency [6] | Potency [7] | Potency [8] | Potency [9] | Potency [10] | Potency [11]

C/C1=C\CC[C@H](C)CCO[C@@H]2O[C@H](CO[C@@H]3OC[C@](O)(COC1=O)[C@H]3O)[C@@H](O)[C@H](O)[C@H]2O
inactive: Potency [1] | Potency [2] | Potency [3] | Potency [4] | Potency [5] | Potency [6] | Potency [7] | Potency [8] | Potency [9] | Potency [10] | Potency [11]

C=C[C@H]1C(O[C@@H]2O[C@H](CO)[C@@H](O)[C@H](O)[C@H]2O)OC=C2C(=O)N3CCc4c([nH]c5ccccc45)C3CC21 (stereo not given in full)
inactive: Potency [1] | Potency [2] | Potency [3] | Potency [4] | Potency [5] | Potency [6] | Potency [7] | Potency [8] | Potency [9] | Potency [12] | Potency [10] | Potency [11]

Cc1cc(C(=O)N2CCCCc3ccccc32)ccc1CNC(=O)N1CCC[C@H]1C(=O)N(C)C
inactive: Potency [1] | Potency [2] | Potency [3] | Potency [4] | Potency [5] | Potency [6] | Potency [7] | Potency [8] | Potency [9] | Potency [10] | Potency [11]

CC(=O)O[C@H]1[C@H](O[C@H]2[C@@H]3C=CO[C@@H](O[C@@H]4O[C@H](CO)[C@@H](O)[C@H](O)[C@H]4O)[C@@H]3[C@@]3(CO)O[C@@H]23)O[C@@H](C)[C@H](OC(=O)/C=C/c2ccccc2)[C@H]1OC(=O)/C=C/c1ccccc1
inactive: activity change, negative = cytotoxicity [1] 1.54% [at 11.6 µM] | activity change, negative = cytotoxicity [2] 23.2% [at 11.6 µM] | activity change, negative = cytotoxicity [3] 9.13% [at 11.6 µM] | activity change, negative = cytotoxicity [4] 2.44% [at 11.6 µM] | activity change, negative = cytotoxicity [5] -1.93% [at 11.6 µM] | activity change, negative = cytotoxicity [6] -2.9% [at 11.6 µM] | activity change, negative = cytotoxicity [7] -3.47% [at 11.6 µM] | activity change, negative = cytotoxicity [8] 3.4% [at 11.6 µM] | activity change, negative = cytotoxicity [9] 16.9% [at 11.6 µM] | activity change, negative = cytotoxicity [12] 5.38% [at 11.6 µM] | activity change, negative = cytotoxicity [10] -0.504% [at 11.6 µM] | activity change, negative = cytotoxicity [11] 5.71% [at 11.6 µM]

C=CC1C(OC2OC(CO)C(O)C(O)C2O)OC=C(C(=O)OC)C1CC1CC(=O)CC(CCc2ccc(O)cc2)O1 (stereo not given)
inactive: Potency [1] | Potency [2] | Potency [3] | Potency [4] | Potency [5] | Potency [6] | Potency [7] | Potency [8] | Potency [9] | Potency [12] | Potency [11]

C=C1C(=O)OC2CC3(C)C(CC12)C(C)=CC(O)C3OC(C)=O (stereo not given)
inactive: Potency [1] | Potency [2] | Potency [3] | Potency [4] | Potency [5] | Potency [6] | Potency [7] | Potency [8] | Potency [9] | Potency [12] | Potency [10] | Potency [11]

COc1cc2ncnc(Nc3ccc(O)cc3)c2cc1OC
inactive: Potency [1] | Potency [2] | Potency [3] | Potency [4] | Potency [5] | Potency [6] | Potency [7] | Potency [8] | Potency [9] | Potency [12] | Potency [11]

Cc1ccc(-c2ccc3c(ccc4sc5c(c43)NC[C@@H](C)NC5=O)n2)cn1
inactive: Potency [1] | Potency [2] | Potency [3] | Potency [4] | Potency [5] | Potency [6] | Potency [7] | Potency [8] | Potency [9] | Potency [12] | Potency [10] | Potency [11] | activity change, negative = inhibition ([13]; HiBiT) -1.05% | activity change, negative = inhibition ([13]; Viability) 10.5%

COc1ccc2cc(C(C)C(=O)Oc3ccc(C(N)=S)cc3)ccc2c1 (stereo not given)
inactive: Potency [1] | Potency [2] | Potency [3] | Potency [4] | Potency [5] | Potency [6] | Potency [7] | Potency [8] | Potency [9] | Potency [12] | Potency [10] | Potency [11]

C=C1C(O)CC2C(C(=O)O)=COC(O[C@@H]3O[C@H](COC(=O)/C=C/c4ccc(O)cc4)[C@@H](O)[C@H](O)[C@H]3O)C12 (stereo not given in full)
inactive: Potency [1] | Potency [2] | Potency [3] | Potency [4] | Potency [5] | Potency [6] | Potency [7] | Potency [8] | Potency [9] | Potency [12] | Potency [10] | Potency [11]

C[C@@H]1C(=O)OC[C@H]2C(C(=O)O)=C[C@@H]3CC(C)(C)C[C@]312
inactive: Potency [1] | Potency [2] | Potency [3] | Potency [4] | Potency [5] | Potency [6] | Potency [7] | Potency [8] | Potency [9] | Potency [12] | Potency [11]

COc1ccc(C[C@H](N)C(=O)N[C@@H]2[C@H](O)[C@H](n3cnc4c(N(C)C)ncnc43)O[C@@H]2CO)cc1
active: Potency [1] 3160 nM | Potency [2] 1580 nM | Potency [3] 2240 nM | Potency [4] 2510 nM | Potency [5] 1260 nM | Potency [6] 2240 nM | Potency [7] 3550 nM | Potency [8] 7940 nM | Potency [9] 1000 nM | Potency [12] 2820 nM | Potency [10] 4470 nM | Potency [11] 1780 nM

C[C@H](C/C=C/C(C)(C)O)[C@H]1CC[C@@]2(C)[C@@H]3[C@@H](O[C@@H]4O[C@H](CO)[C@@H](O)[C@H](O)[C@H]4O)C=C4C(CC[C@H](O)C4(C)C)[C@]3(C=O)CC[C@]12C (stereo not given in full)
inactive: Potency [1] | Potency [2] | Potency [3] | Potency [4] | Potency [5] | Potency [6] | Potency [7] | Potency [8] | Potency [9] | Potency [10] | Potency [11]

COc1ccc(C2=N[C@@H](c3ccc(Cl)cc3)[C@@H](c3ccc(Cl)cc3)N2C(=O)N2CCNC(=O)C2)c(OC(C)C)c1
active: Potency [9] 14100 nM
inactive: Potency [1] | Potency [2] | Potency [3] | Potency [4] | Potency [5] | Potency [6] | Potency [7] | Potency [8] | Potency [12] | Potency [11]

NCc1c[nH]c(=S)n1[C@@H]1CCc2c(F)cc(F)cc2C1
inactive: Potency [1] | Potency [2] | Potency [3] | Potency [4] | Potency [5] | Potency [6] | Potency [7] | Potency [8] | Potency [9] | Potency [10] | Potency [11]

Reference: PubChem BioAssay (NCATS)
